# “And” between values parts separate entries of the source, which are not always exact repeats. Identical values can stand only once. Inconclusive results are not listed. The source made the active and inactive calls.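 The calls were made as follows, unless noted: active = normalized viability below 100% at a tested concentration; inactive = the rest.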
# How the values were obtained:
# [1] = viability loss in pontine glioma line – cell-based, SU-DIPG-XXV, MIPE5.0, CellTiter-Glo, qHTS, dose response (AID 1347065; cut-off not given, nearly all actives have AC50 up to about 26 µM;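 also: cells exposed to compound for 48 hours before ATP readout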); conditions: CellTiter-Glo ATP luminescence
# [2] = SU-DIPG-VI glioma cell viability, MIPE4.0 library, CellTiter-Glo luminescence, qHTS (AID 1347066; cut-off not given, nearly all actives have AC50 up to about 30 µM;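 also: cells exposed to compound for 48 hours before readout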); conditions: CellTiter-Glo ATP luminescence
# [3] = JHH-DIPG-1 glioma cell viability, MIPE5.0 library, CellTiter-Glo luminescence, qHTS (AID 1347067; cut-off not given, nearly all actives have AC50 up to about 26 µM;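 also: cells exposed to compound for 48 hours before readout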); conditions: JHH-DIPG-1 glioma viability, CellTiter-Glo ATP luminescence
# [4] = SU-DIPG-XXV glioma cell viability, MIPE5.0 library, qHTS (AID 1347068; cut-off not given, nearly all actives have IC50 up to about 30 µM)
# [5] = sensitizers of A549 cells to miR-34 induction, primary screen, imaging, A549 dox-inducible miR-34, nuclei and caspase counts (AID 1347080;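 active = compounds whose cell count with miR-34 switched on is under 0.7 times the count with it off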); conditions: A549 miR-34 inducible, Hoechst nuclei count, 48 h
# [6] = phospholipid biosynthesis inhibitors in animal cells, primary screen, cell-based, LOPAC library, screen 4 (AID 1347384; call rule not given here); conditions: phospholipid biosynthesis inhibition screen, at 10 µM
# [7] = survival rescue of mitochondrial mutant cells in low glucose, primary screen, MELAS cybrids, Rieske KO mouse fibroblasts, CellTiter-Glo (AID 1508586;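 active = mean z-score across replicates of 1.96 or higher in either the MELAS or the Rieske mutant cell line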;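 also: z relative to plate mean and SD of compound and empty wells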)
# [8] = ovarian cancer cell viability with rucaparib, profiling panel, oncology-focused library, rucaparib conditional (AID 1508598); conditions: patient-derived ovarian cancer cells, CellTiter-Glo viability, 144 h, stronger effect = lower value
# [9] = molecular target: NAD(+) hydrolase SARM1 (Homo sapiens) (UniProt Q6SZW1); experiment: SARM1 TIR NADase inhibitors, cell lysate, NAD-Glo luminescence (AID 1508614;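 active = compound whose remaining NAD level is above about 45 nM, limit read from the data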;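 also: higher remaining NAD means stronger inhibition of SARM1 NADase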); conditions: SAM-TIR HEK293T lysate NADase, at 1 µM, stronger effect = higher value
# [10] = molecular target: Mitogen-activated protein kinase 7 (Homo sapiens) (UniProt Q13164); experiment: ERK5 transactivation activators in reporter cells, primary screen, cell-based, HTS (AID 1508626;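 active = luciferase signal above three times the same-plate solvent-only control wells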;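 also: luciferase driven by Gal4-ERK5 fusion binding five Gal4 sites before minimal TATA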); conditions: HeLa Gal4-ERK5 transactivation, 18 h, at 5 µM, stronger effect = higher value
# [11] = viability rescue of complex I mutant cybrids, primary screen, cell-based, galactose medium, ATP luminescence (AID 1645843;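 active = z-score of at least 1.8 in each of two replicates, scored against plate mean and spread of sample wells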;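 also: positive z means more ATP and so rescue of galactose-driven cybrid death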); conditions: complex I mutant cybrid cells, 72 h, stronger effect = higher value
# [12] = LFS_MB_P medulloblastoma growth inhibition, cell-based, chromothripsis tumors, cisplatin or BGB combos (AID 1671449; in the data active = inhibition above about 80%;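 also: cells exposed for 96 hours; 0% = vehicle DMSO and 100% = killing by high DMSO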); conditions: LFS_MB_P medulloblastoma cells
# [13] = HDN33 neuroblastoma growth inhibition, cell-based, chromothripsis tumors, cisplatin or BGB combos (AID 1671450; in the data active = inhibition above about 80%;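 also: cells exposed to compound for four days; 0% = vehicle DMSO and 100% = cell killing by high DMSO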); conditions: HDN33 neuroblastoma cells, stronger effect = higher value
# [14] = ICB984 medulloblastoma cell growth inhibition, synergistic combos for chromothripsis tumors, cisplatin or BGB combos (AID 1671451; call rule not given here;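 also: cells exposed for 96 hours before readout; 0% = vehicle DMSO and 100% = killing by high DMSO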); conditions: ICB984 medulloblastoma cells, drug combinations, stronger effect = higher value
# [15] = LFS_MB_1R medulloblastoma cell growth inhibition, synergistic combos for chromothripsis tumors, cisplatin or BGB combos (AID 1671452; in the data active = inhibition above about 80%;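 also: cells exposed for 96 hours before readout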); conditions: LFS_MB_1R medulloblastoma cells, stronger effect = higher value
# [16] = HTB85 osteosarcoma cell growth inhibition, synergistic combos for chromothripsis tumors, BGB or cisplatin IC20 combos (AID 1671453; in the data active = inhibition above about 80%;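 also: cells exposed for 96 hours before readout; 0% = vehicle DMSO and 100% = high DMSO killing control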); conditions: HTB85 osteosarcoma cells, drug combinations, stronger effect = higher value
# [17] = CRL2098 osteosarcoma cell growth inhibition, synergistic combos for chromothripsis tumors, BGB or cisplatin IC20 combos (AID 1671454; in the data active = inhibition above about 80%;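 also: cells exposed for 96 h before readout; 0% = vehicle DMSO and 100% = killing by high DMSO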); conditions: CRL2098 osteosarcoma cells, drug combinations, stronger effect = higher value
# [18] = HD-MB03 medulloblastoma cell growth inhibition, synergistic combos for chromothripsis tumors, BGB or cisplatin IC20 combos (AID 1671455; in the data active = inhibition above about 83%;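 also: 0% = vehicle DMSO and 100% = high DMSO as cytotoxic control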); conditions: HD-MB03 medulloblastoma cells, stronger effect = higher value
# [19] = inhibitors of Cryptococcus chitosan production, flow cytometry, Cibacron Brilliant Red staining (AID 1347148; call rule not given here;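 also: compound exposure lasted three days at 37 degrees C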); conditions: Cryptococcus neoformans chitosan, stronger effect = lower value; at 10 µM unless noted
# [20] = stronger effect = lower value, cell number ratio, induced over uninduced
# [21] = measured here: relative caspase fold change +Dox/-Dox
# [22] = measured here: total cells with miR-34 induction, stronger effect = lower value
# [23] = measured here: total cells without miR-34 induction
# [24] = MELAS cybrid survival, CellTiter-Glo 48 h, stronger effect = higher value
# [25] = Rieske KO mouse fibroblast survival, CellTiter-Glo 72 h
# [26] = measured here: combination with BGB IC40, at 0.05 µM
# NAD(+) hydrolase SARM1 (Homo sapiens), sequence (Q6SZW1 whole entry, looked up, the tested form may be a part): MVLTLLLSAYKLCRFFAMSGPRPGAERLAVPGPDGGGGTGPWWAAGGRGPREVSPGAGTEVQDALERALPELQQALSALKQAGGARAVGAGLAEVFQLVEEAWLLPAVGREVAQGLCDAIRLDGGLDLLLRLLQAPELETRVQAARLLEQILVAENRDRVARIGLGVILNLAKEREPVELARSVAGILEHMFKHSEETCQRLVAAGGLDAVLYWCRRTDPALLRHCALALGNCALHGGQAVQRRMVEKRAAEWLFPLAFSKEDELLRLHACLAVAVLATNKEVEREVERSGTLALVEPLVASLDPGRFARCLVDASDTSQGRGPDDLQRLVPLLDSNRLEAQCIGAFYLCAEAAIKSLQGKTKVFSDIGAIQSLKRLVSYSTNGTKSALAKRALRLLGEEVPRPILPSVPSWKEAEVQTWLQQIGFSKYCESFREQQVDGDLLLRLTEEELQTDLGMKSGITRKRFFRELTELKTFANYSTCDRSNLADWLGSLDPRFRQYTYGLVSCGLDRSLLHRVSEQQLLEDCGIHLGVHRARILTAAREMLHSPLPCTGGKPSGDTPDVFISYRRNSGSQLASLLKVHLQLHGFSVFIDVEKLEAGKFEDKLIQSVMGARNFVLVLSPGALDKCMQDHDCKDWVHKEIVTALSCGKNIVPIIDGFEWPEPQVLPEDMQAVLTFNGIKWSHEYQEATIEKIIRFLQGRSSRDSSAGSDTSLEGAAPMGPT
# Mitogen-activated protein kinase 7 (Homo sapiens), sequence (Q13164 whole entry, looked up, the tested form may be a part): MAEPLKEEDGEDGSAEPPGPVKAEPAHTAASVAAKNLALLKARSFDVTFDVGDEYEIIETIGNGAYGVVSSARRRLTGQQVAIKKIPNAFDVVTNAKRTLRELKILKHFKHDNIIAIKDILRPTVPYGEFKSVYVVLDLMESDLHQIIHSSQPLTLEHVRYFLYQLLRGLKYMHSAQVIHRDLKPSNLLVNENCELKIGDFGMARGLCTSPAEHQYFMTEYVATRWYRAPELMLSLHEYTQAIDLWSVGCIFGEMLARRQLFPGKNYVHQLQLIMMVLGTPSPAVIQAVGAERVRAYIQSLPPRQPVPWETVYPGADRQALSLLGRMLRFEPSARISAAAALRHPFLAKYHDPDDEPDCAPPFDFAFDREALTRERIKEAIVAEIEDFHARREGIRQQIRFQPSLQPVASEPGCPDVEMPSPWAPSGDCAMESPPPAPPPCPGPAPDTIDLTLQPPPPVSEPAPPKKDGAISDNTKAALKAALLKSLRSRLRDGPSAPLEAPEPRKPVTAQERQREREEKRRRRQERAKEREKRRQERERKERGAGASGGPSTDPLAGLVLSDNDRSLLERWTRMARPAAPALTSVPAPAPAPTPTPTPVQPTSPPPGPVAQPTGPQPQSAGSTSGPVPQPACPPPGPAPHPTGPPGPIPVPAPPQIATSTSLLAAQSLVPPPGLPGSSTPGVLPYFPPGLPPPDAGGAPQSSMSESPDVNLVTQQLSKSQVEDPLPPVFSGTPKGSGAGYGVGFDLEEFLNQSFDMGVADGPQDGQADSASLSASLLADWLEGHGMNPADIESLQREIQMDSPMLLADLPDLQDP
structure (smiles),measurement,setting,value
NC(=O)NO,outcome,[1],inactive
same,outcome,[2],inactive
same,outcome,[3],inactive
same,outcome,[4],inactive
same,fold change,[5]; [20],0.975 (inactive) and 0.894 (inactive) and 0.861 (inactive)
same,fold change,[5]; [21],1.12 and 0.968 and 1.05
same,cell count,[5]; [22],10300 and 8660 and 7880
same,cell count,[5]; [23],10600 and 9680 and 9160
same,outcome,[6],inactive
same,z-score,[7]; [24],-0.326 (inactive)
same,z-score,[7]; [25],0.485
same,viability,"[8]; at 0.000305 µM, OCI-C5x cells, with rucaparib 10 µM, 100% = cells with rucaparib alone",105% (inactive)
same,viability,"[8]; at 0.000305 µM, OCI-C5x cells, without rucaparib",113% (inactive)
same,viability,"[8]; at 0.000305 µM, OCI-P5x cells, with rucaparib 20 µM, 100% = cells with rucaparib alone",95.9% (active)
same,viability,"[8]; at 0.000305 µM, OCI-P5x cells, without rucaparib",97.6% (active)
same,viability,"[8]; at 0.00122 µM, OCI-C5x cells, with rucaparib 10 µM, 100% = cells with rucaparib alone",111% (inactive)
same,viability,"[8]; at 0.00122 µM, OCI-C5x cells, without rucaparib",112% (inactive)
same,viability,"[8]; at 0.00122 µM, OCI-P5x cells, with rucaparib 20 µM, 100% = cells with rucaparib alone",98.6% (active)
same,viability,"[8]; at 0.00122 µM, OCI-P5x cells, without rucaparib",102% (inactive)
same,viability,"[8]; at 0.00488 µM, OCI-C5x cells, with rucaparib 10 µM, 100% = cells with rucaparib alone",105% (inactive)
same,viability,"[8]; at 0.00488 µM, OCI-C5x cells, without rucaparib",104% (inactive)
same,viability,"[8]; at 0.00488 µM, OCI-P5x cells, with rucaparib 20 µM, 100% = cells with rucaparib alone",101% (inactive)
same,viability,"[8]; at 0.00488 µM, OCI-P5x cells, without rucaparib",109% (inactive)
same,viability,"[8]; at 0.0195 µM, OCI-C5x cells, with rucaparib 10 µM, 100% = cells with rucaparib alone",104% (inactive)
same,viability,"[8]; at 0.0195 µM, OCI-C5x cells, without rucaparib",115% (inactive)
same,viability,"[8]; at 0.0195 µM, OCI-P5x cells, with rucaparib 20 µM, 100% = cells with rucaparib alone",106% (inactive)
same,viability,"[8]; at 0.0195 µM, OCI-P5x cells, without rucaparib",109% (inactive)
same,viability,"[8]; at 0.0781 µM, OCI-C5x cells, with rucaparib 10 µM, 100% = cells with rucaparib alone",116% (inactive)
same,viability,"[8]; at 0.0781 µM, OCI-C5x cells, without rucaparib",106% (inactive)
same,viability,"[8]; at 0.0781 µM, OCI-P5x cells, with rucaparib 20 µM, 100% = cells with rucaparib alone",106% (inactive)
same,viability,"[8]; at 0.0781 µM, OCI-P5x cells, without rucaparib",116% (inactive)
same,viability,"[8]; at 0.313 µM, OCI-C5x cells, with rucaparib 10 µM, 100% = cells with rucaparib alone",109% (inactive)
same,viability,"[8]; at 0.313 µM, OCI-C5x cells, without rucaparib",114% (inactive)
same,viability,"[8]; at 0.313 µM, OCI-P5x cells, with rucaparib 20 µM, 100% = cells with rucaparib alone",103% (inactive)
same,viability,"[8]; at 0.313 µM, OCI-P5x cells, without rucaparib",110% (inactive)
same,viability,"[8]; at 1.25 µM, OCI-C5x cells, with rucaparib 10 µM, 100% = cells with rucaparib alone",102% (inactive)
same,viability,"[8]; at 1.25 µM, OCI-C5x cells, without rucaparib",116% (inactive)
same,viability,"[8]; at 1.25 µM, OCI-P5x cells, with rucaparib 20 µM, 100% = cells with rucaparib alone",96.8% (active)
same,viability,"[8]; at 1.25 µM, OCI-P5x cells, without rucaparib",110% (inactive)
same,viability,"[8]; at 5 µM, OCI-C5x cells, with rucaparib 10 µM, 100% = cells with rucaparib alone",105% (inactive)
same,viability,"[8]; at 5 µM, OCI-C5x cells, without rucaparib",114% (inactive)
same,viability,"[8]; at 5 µM, OCI-P5x cells, with rucaparib 20 µM, 100% = cells with rucaparib alone",109% (inactive)
same,viability,"[8]; at 5 µM, OCI-P5x cells, without rucaparib",111% (inactive)
same,remaining NAD,[9],10 nM (inactive)
same,luciferase signal,[10],44 AU (inactive)
same,z-score,[11],0.03 (inactive)
same,inhibition,"[12]; at 0.5 µM, stronger effect = higher value",-32.5% (inactive)
same,inhibition,"[12]; measured here: combination with BGB IC20, at 0.005 µM",-13.7%
same,inhibition,"[12]; measured here: combination with BGB IC40, at 0.005 µM",33.3%
same,inhibition,[12]; [26],-4.05%
same,inhibition,"[12]; measured here: combination with cisplatin, at 0.5 µM, stronger effect = higher value",-74.7%
same,inhibition,"[12]; measured here: combination with cisplatin, at 5 µM, stronger effect = higher value",7.33%
same,inhibition,"[13]; BGB combo, at 5 µM",4.14%
same,inhibition,[13]; at 0.5 µM,-0.11% (inactive)
same,inhibition,"[13]; cisplatin combo, at 5 µM",7.9%
same,inhibition,"[13]; measured here: with BGB IC20 combination, at 0.5 µM",1.89%
same,inhibition,"[13]; measured here: with cisplatin IC20 combination, at 0.5 µM",-0.484%
same,inhibition,"[13]; single agent, at 5 µM",3.76%
same,inhibition,"[14]; BGB IC20 combo, at 0.005 µM",-9.77%
same,inhibition,"[14]; BGB IC40 combo, at 0.005 µM",-3.4%
same,inhibition,"[14]; BGB IC40 combo, at 0.05 µM",-15.1%
same,inhibition,[14]; at 0.5 µM,-0.36% (inactive)
same,inhibition,"[14]; cisplatin combo, at 0.05 µM",-15.1%
same,inhibition,"[14]; cisplatin combo, at 0.5 µM",-15.2%
same,inhibition,"[14]; cisplatin combo, at 5 µM",-5.34%
same,inhibition,"[14]; measured here: 5 uM single agent, at 5 µM",-13.7%
same,inhibition,[15]; at 0.5 µM,-11.7% (inactive)
same,inhibition,[15]; [26],-14.3%
same,inhibition,"[15]; measured here: combination with cisplatin, at 0.5 µM",23.3%
same,inhibition,"[15]; measured here: combination with cisplatin, at 5 µM",27.3%
same,inhibition,[16]; at 0.5 µM,4.31% (inactive)
same,inhibition,"[16]; measured here: with BGB IC20, at 0.5 µM",-11.6%
same,inhibition,"[16]; measured here: with BGB IC20, at 5 µM",7.32%
same,inhibition,"[16]; measured here: with cisplatin IC20, at 0.5 µM",-0.499%
same,inhibition,"[16]; measured here: with cisplatin IC20, at 5 µM",13.2%
same,inhibition,"[16]; single agent, at 5 µM",18.4%
same,inhibition,[17]; at 0.5 µM,-5.49% (inactive)
same,inhibition,"[17]; measured here: combination with BGB at IC20, at 0.5 µM",-9.56%
same,inhibition,"[17]; measured here: combination with cisplatin at IC20, at 0.5 µM",4.43%
same,inhibition,[18]; at 0.5 µM,-4.93% (inactive)
same,inhibition,"[18]; measured here: combo with BGB at IC20, at 0.5 µM",-2.45%
same,inhibition,"[18]; measured here: combo with cisplatin at IC20, at 0.5 µM",-8.29%
CC1=NN(c2ccccc2)C(=O)C1,outcome,[1],inactive
same,outcome,[2],inactive
same,outcome,[3],inactive
same,outcome,[4],inactive
same,fold change,[5]; [20],0.988 (inactive) and 0.936 (inactive) and 0.929 (inactive)
same,fold change,[5]; [21],0.941 and 1.18 and 0.593
same,cell count,[5]; [22],5320 and 7500 and 8540
same,cell count,[5]; [23],5390 and 8010 and 9190
same,fold fluorescence,[19],4.15 [at 287 µM] (inactive)
same,z-score,[7]; [24],-0.423 (inactive)
same,z-score,[7]; [25],0.67
same,remaining NAD,[9],10 nM (inactive)
same,z-score,[11],1.25 (inactive)

# Source: PubChem BioAssay
